Where “and” joins values, the source holds several entries; their conditions need not be identical. Equal entries are not always repeated. Results filed as inconclusive are left out. Calls of active or inactive are those of the source. Unless noted, calls come from the whole dose curve; as a rule, active = well fitted curve in either direction with a large enough effect (not every such curve was filed as active); inconclusive = small, poorly fitted or top-dose-only effect, or another doubt; inactive = flat fitted curve, though single readings scatter.

A short description of assay [1]: AP1 Signaling Pathway (AID 357). Note: % is set by controls: 0 for no effect and ±100 for the full control effect. Conditions: ME-180 AP-1-bla reporter, EGF-induced, beta-lactamase ratio, 5 h; at 7.69 µM (top of the series) unless noted. The essentials: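 AP-1-bla ME-180 cells with beta-lactamase reporter under AP-1 response element, stimulated with EC50 EGF; compounds titrated, 5 hours at 37 degrees Celsius. CCF4 read at 460/530 nm ratio; positive and negative modulators judged by AC50.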

Assay [2] addresses Cytochrome P450 1A2 (Homo sapiens) (UniProt P05177). As to the kind of experiment: p450-cyp1a2 (AID 410; calls by dose curve;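 note: -100% = full effect of reference inhibitor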). The essentials:
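20nM CYP1A2 with 100uM Luciferin-ME (at Km) in 100mM KPO4; compound preincubated 10 min, NADPH regeneration added, 60 min at room temperature. Luciferin quantified by luminescence after detection reagent; normalized to 57 uM furafylline.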

Assay [3] is described as follows: NFAT Signaling Pathway (AID 444).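 Note: carbachol stimulus at about its EC50 of 1 µM final; % is set by controls: 0 for no effect and ±100 for the full control effect.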 The conditions noted are these: Jurkat NFAT-bla M1, carbachol, beta-lactamase ratio, 5 h; at 7.69 µM (top of the series) unless noted. The essentials: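 Jurkat cells with NFAT-driven β-lactamase reporter and co-expressed M1 receptor, stimulated with carbachol (final 1 uM, ~EC50), compound titration, 5 h at 37 °C. CCF4 loaded 1 h at RT; 460/530 nm ratio gave %activity and AC50.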

Assay [4] in a line: Stat Signaling Pathway (AID 446).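 Note: ME-180 cervical cancer cells given 40 pM IL-6 alongside compound; SIE-controlled beta-lactamase reporter measured as 460/530 nm FRET emission ratio; % is set by controls: 0 for no effect and ±100 for the full control effect.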 Conditions: ME-180 (cervical carcinoma) SIE beta-lactamase reporter, IL-6 stimulated, 5 h; at 7.69 µM (top of the series) unless noted. In a few lines:
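IL-6/STAT signaling read in ME-180 cells via an SIE beta-lactamase reporter. Stimulus was 40 pM IL-6 (its AC50) for 5 hrs, so both activation and inhibition register.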

The target of assay [5] is Glucocorticoid receptor (Homo sapiens) (UniProt P04150). As to the kind of experiment: GR-EFC Redistribution (AID 451; calls by dose curve; note: potency is the fitted concentration of half-maximal effect). Conditions: CHO-K1 GR-EFC translocation, beta-gal luminescence, 2 h. In a few lines: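 CHO-K1 cells expressing nuclear EA and GR-ED fragments of b-gal; compounds titrated up to 46 uM final, 2 h at 37 C. GR nuclear translocation read as complemented b-gal luminescence after 1 h RT detection.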

Assay [6] has as its target Mitogen-activated protein kinase 10 (Mus musculus) (UniProt Q61831). The assay can be described thus: JNK3 AlphaScreen Assay (AID 530).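 Note: kinase came from lysate of stimulated human HepG2 cells; signal reports phosphorylation of biotinylated GST-cJun 1-79 at Ser73 with 10 µM ATP; % is set by controls: 0 for no effect and ±100 for the full control effect.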 The essentials: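 Pre-activated (IL-1β/TNFα) JNK3 in HepG2 lysates phosphorylates biotin-GST-cJun(1-79), 10 uM ATP; anti-phospho-cJun(Ser73) AlphaScreen read at room temperature, pH 7.6 Tris buffer. Compounds pre-incubated 15 min as titrations.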
In general terms: Bead proximity is the source of the signal in Alpha formats.

In assay [7] the target is 3',5'-cyclic-AMP phosphodiesterase 4B (Homo sapiens) (UniProt Q07343). As to the kind of experiment: qHTS Assay for Inhibitors of PDE-IV (AID 607; active = well fitted activation curve with a large enough effect in the main read-out, with a control signal flat, not every such curve was filed as active; note: % of control where 0% means no effect). The essentials: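 Live HEK293 cells with a modified cyclic nucleotide-gated (CNG) channel report intracellular cAMP via membrane-potential dye fluorescence (ex 535/em 590 nm). Endogenous PDE-IV was targeted. Compounds were tested at up to 22.9 uM final; RO 20-1724 100 uM served as control.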
On the technique in general: qHTS replaces the single test concentration by a dilution series.

A short description of assay [8]: qHTS Assay for Lipid Storage Modulators (AID 1519; calls by dose curve). Conditions: Drosophila S3 cells, BODIPY lipid droplet/cell ratio, laser cytometry, cells loaded with oleic acid. The essentials:
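Cells seeded at 5,000 per well were treated with compounds over a concentration series and loaded with oleic acid (400 uM, as added). Lipid droplet fluorescence (488 nm excitation, 500-530 nm channel) was read by laser-scanning cytometry and normalized to 20 uM Triacsin C.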

In assay [9] the target is Ubiquitin carboxyl-terminal hydrolase 1 (Homo sapiens) (UniProt O94782). The assay can be described thus: Inhibitors of USP1/UAF1: Pilot qHTS (AID 504865; active = well fitted inhibition curve with a large enough effect;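 note: rhodamine fluorescence freed from ubiquitin-rhodamine substrate followed over time; top concentration of the series differs between compounds; % is set by controls: 0 for no effect and ±100 for the full control effect; nearly all actives have a fitted effect of over 35% in size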). In a few lines:
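USP1/UAF1 complex at 1 nM preincubated 15 min at room temperature with compound, then Ub-Rho substrate added at 150 nM final. Fluorescence (480/540 nm) read kinetically in 50 mM HEPES pH 7.8, 0.5 mM EDTA, 1 mM TCEP, 0.1 mg/ml BSA, 0.01% Tween-20.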

Chain of Glucocorticoid receptor (Homo sapiens) (P04150 whole entry, looked up, the tested form may be a part): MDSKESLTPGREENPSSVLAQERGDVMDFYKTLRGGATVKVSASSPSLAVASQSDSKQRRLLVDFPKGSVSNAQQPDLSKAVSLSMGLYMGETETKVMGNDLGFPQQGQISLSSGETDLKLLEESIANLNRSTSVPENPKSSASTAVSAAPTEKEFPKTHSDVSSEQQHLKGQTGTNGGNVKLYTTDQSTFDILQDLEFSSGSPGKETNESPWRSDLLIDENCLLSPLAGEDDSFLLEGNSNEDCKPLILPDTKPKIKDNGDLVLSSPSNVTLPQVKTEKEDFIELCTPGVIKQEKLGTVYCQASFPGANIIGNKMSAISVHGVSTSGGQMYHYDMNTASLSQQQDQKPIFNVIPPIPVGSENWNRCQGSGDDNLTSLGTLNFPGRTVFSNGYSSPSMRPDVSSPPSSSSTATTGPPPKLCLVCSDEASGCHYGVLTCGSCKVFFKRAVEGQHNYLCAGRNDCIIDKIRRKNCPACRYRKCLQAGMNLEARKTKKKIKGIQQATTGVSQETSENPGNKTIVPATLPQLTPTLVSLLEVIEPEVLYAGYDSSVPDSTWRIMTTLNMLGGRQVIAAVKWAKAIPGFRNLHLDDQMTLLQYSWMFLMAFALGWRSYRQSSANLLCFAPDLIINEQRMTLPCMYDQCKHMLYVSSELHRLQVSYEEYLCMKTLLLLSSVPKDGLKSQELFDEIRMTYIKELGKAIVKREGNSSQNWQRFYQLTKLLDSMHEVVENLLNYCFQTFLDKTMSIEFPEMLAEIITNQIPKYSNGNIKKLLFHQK
Chain of Cytochrome P450 1A2 (Homo sapiens) (P05177 whole entry, looked up): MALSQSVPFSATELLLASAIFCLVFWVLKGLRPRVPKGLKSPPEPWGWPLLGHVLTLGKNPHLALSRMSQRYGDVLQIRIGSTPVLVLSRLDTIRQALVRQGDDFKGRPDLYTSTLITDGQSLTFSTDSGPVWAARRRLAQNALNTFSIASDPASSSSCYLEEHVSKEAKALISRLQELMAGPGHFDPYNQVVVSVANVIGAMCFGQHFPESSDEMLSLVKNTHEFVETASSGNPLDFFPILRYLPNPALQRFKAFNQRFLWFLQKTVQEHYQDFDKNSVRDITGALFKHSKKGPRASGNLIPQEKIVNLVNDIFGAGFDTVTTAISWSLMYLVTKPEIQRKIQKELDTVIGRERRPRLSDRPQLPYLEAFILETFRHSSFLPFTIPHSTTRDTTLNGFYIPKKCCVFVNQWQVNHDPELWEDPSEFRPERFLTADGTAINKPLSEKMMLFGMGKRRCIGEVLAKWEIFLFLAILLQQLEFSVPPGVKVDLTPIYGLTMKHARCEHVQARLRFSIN
Chain of 3',5'-cyclic-AMP phosphodiesterase 4B (Homo sapiens) (Q07343 whole entry, looked up): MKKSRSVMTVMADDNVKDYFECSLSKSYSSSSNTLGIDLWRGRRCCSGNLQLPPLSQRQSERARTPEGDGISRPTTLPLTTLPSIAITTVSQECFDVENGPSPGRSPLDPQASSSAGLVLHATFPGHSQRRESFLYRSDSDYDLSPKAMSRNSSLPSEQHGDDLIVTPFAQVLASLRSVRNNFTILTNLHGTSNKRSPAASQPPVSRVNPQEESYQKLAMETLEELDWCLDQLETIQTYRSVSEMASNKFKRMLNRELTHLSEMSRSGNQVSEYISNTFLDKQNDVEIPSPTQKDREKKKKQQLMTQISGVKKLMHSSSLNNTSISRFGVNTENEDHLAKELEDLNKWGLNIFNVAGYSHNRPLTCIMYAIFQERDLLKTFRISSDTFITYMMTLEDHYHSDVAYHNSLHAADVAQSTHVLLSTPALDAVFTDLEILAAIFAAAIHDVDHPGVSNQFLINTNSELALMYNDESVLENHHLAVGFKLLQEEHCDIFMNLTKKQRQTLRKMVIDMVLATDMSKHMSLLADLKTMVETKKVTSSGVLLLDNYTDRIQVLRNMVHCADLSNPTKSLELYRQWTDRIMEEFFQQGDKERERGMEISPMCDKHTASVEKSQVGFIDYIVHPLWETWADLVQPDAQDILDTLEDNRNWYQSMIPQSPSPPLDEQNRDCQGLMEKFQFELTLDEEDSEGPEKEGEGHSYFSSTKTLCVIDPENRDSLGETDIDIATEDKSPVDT
Chain of Ubiquitin carboxyl-terminal hydrolase 1 (Homo sapiens) (O94782 whole entry, looked up): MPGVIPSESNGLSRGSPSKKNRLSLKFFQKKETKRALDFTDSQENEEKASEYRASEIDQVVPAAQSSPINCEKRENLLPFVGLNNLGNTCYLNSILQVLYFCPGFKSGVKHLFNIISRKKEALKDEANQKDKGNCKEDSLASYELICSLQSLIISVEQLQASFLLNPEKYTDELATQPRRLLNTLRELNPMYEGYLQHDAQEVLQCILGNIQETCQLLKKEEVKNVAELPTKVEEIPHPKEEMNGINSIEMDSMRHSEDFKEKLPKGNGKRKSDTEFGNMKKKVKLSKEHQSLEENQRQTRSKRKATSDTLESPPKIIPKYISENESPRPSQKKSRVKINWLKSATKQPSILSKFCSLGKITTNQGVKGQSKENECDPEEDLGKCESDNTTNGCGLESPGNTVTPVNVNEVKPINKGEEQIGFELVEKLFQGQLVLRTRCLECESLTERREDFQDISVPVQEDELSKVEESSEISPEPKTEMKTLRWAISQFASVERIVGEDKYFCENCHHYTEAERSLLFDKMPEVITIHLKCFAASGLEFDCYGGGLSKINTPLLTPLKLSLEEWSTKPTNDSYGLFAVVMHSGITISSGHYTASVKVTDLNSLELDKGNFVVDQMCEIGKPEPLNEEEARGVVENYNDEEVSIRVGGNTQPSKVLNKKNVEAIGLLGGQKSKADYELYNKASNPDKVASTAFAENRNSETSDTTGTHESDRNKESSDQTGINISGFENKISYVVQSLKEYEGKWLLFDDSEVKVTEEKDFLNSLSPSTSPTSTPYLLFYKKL

As for `C[C@H]1NC(=O)NC1=O`, the activity change, negative = inhibition in assay [1] is 18% [at 17.2 µM] (inactive) and -9.42% [at 17.2 µM] (inactive); in assay [3], -10.2% [at 17.2 µM] (inactive) and -1.97% [at 17.2 µM] (inactive); in [8] (at 25.7 µM (top of the series)), -0.728% (inactive). The Potency result in assay [2], in assay [6], in assay [7] and in assay [9] was “inactive” in each case. In [4], the activity, negative = inhibition is -29.7% [at 17.2 µM] (inactive) and -2.24% [at 17.2 µM] (inactive). In addition, the Potency in [5] was > 20.6 µM (inactive). Also, the max response in [8] (measured here: cell count channel max response) was -2.21%; in [8] (measured here: lipid channel max response) it was -1.48%.
